HT1080 IDH1KD tx = kills HT-1080 cells with IDH1 knockdown | HT-1080 IDH1 knockdown viability, ATP luminescence, 48 h | Potency, µM (titrated, usually from 46.1 µM), inactives show top-dose activity, negative = toxicity, most hits filed as cytotoxic | 360,000 compounds, 2% hits | AID 686971;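 also: 0% = DMSO wells and -100% = cell-free medium wells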
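Assay cells: HT-1080 with IDH1 knockdown, 750 per well, RPMI/5% FBS. Exposure: 48 h at 37 °C following 2 h pre-incubation. Read: CellTiter-Glo luminescence; fitted concentration-response, curve class assigned.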
TDP1 cell noCPT = qHTS for Inhibitors of human tyrosyl-DNA phosphodiesterase 1 (TDP1): qHTS in cells in absence of CPT; DT40 Tdp1-/- hTDP1 cells, no CPT, ATP luminescence, 48 h; 420,000 compounds, 15% hits; AID 686978, 2013; Potency, µM (doses to about 46.2 µM), without a hit: at the highest dose activity change, negative = growth inhibition, usual class: inhibitors; also: % is scaled to controls: 0 for no effect and ±100 for the full control effect; nearly all actives have a fitted effect of over 55% in size
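Luminescent ATP content (CellTiter-Glo) served as the growth readout. Knockout chicken DT40 cells expressing human TDP1 were exposed to compounds without camptothecin for a minimum 48 hr at 37 °C.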
HepG2 tox = counter-screen for TGF-b inhibitors: cytotoxicity in HepG2 cells; 410,000 compounds, 0.76% hits; Potency, µM (titrated, usually from 46.1 µM), without a hit: top-dose activity change, negative = cytotoxicity, most hits filed as cytotoxic; HepG2 CAGA-GFP viability, ATP luminescence, 18 h
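CellTiter-Glo luminescence gave cytotoxicity after 18 hours at 37 degrees C. The cells were HepG2 CAGA-GFP in 1% FBS DMEM, stimulated with 500 pg/mL TGF-beta after compound addition. %Activity was normalised to no-cell wells (complete cell-killing) and DMSO (no toxicity), and curves were fitted and classified.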
TGFb inhibitor = TGF-b pathway inhibition; HepG2 CAGA-GFP TGF-b/SMAD3 reporter, GFP fluorescence, 18 h; TGF-beta stimulated, 500 pg/mL final; Potency, µM (highest dose often 46.1 µM), for the others: at the top dose activity, negative = inhibition, usual class: inhibitors; 410,000 compounds, 1.2% hits; AID 588855; also: % is scaled to controls: 0 for no effect and ±100 for the full control effect; nearly all actives have a fitted effect of over 65% in size
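Using HEPG2 CAGA-GFP reporter cells at 1000 cells/well, we pinned test compounds, stimulated with recombinant TGF-beta (500 pg/mL final) and measured total well GFP after 18 h.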
DT40 TDP1 CPT = growth inhibition of DT40 Tdp1-/-;hTDP1 cells with camptothecin (screen for TDP1 inhibitors); chicken DT40 Tdp1-/-;hTDP1 cells + 20 nM CPT, ATP luminescence, 48 h; 420,000 compounds, 12% hits; Potency, µM (top dose mostly 46.2 µM), for inactives: at the highest dose activity change, negative = growth inhibition, hits mostly inhibitors; also: % is scaled to controls: 0 for no effect and ±100 for the full control effect; nearly all actives have a fitted effect of over 55% in size
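Cell growth measured by CellTiter-Glo luminescence after a minimum 48 h, 37 C compound exposure with 20 nM CPT in Tdp1-knockout DT40 cells stably expressing hTDP1, seeded 400/well; qHTS titration format.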
HT1080-NT tox = kills 2HG-producing HT-1080-NT fibrosarcoma cells; Potency, µM (top dose mostly 46.1 µM), for inactives: top-dose activity, negative = less viability, usual class: cytotoxic; HT-1080-NT fibrosarcoma viability, CellTiter-Glo ATP luminescence, 48 h; 360,000 compounds, 1.6% hits;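 also: NT is the 2HG producing partner of a matched IDH1 knockdown line; 0% = DMSO-treated cells and -100% = media-only wells without cells; nearly all actives have a fitted effect of over 55% in size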
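Luminescent CellTiter-Glo readout after 48 hours of compound exposure at 37 degrees C defined viability of HT-1080-NT cells. Activity was normalized to DMSO wells and cell-free media wells; concentration-response curves were fitted and assigned curve classes.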
An asterisk follows results filed as active; ? = inconclusive; . = no result shown; [ ] = dose if it differs, or a comment. The list is not random: actives were taken first. Their share in the collection is about 17%. Calls follow the shape of the dose curve; as a rule, active = well fitted curve in the direction sought with a large enough effect; inconclusive = small, poorly fitted or top-dose-only effect, or another doubt; inactive = no such curve, though single readings can be large; an effect the other way counts as inactive or inconclusive. Potency is read from the fitted curve at half-maximal effect.

SMILES	HT1080 IDH1KD tx	TDP1 cell noCPT	HepG2 tox	TGFb inhibitor	DT40 TDP1 CPT	HT1080-NT tox
COc1cccc(N2C(=O)N(Cc3ccc(C#N)cc3)c3ccccc3S2(=O)=O)c1	.	-30%	-31%	-19%	5%	.
COc1ccc2nc(C)cc(N3CCOCC3)c2c1	7%	-24%	5%	-16%	-26%	0%[9.24 µM]
COc1ccc(C(OCC(O)CN2CCC(O)CC2)c2ccc(OC)cc2)cc1 (stereo unspecified)	-1%	-5%	-2%	3%	11%	-21%
COc1ccc(/C=C/C(=O)C23CC4CC(CC(C4)C2)C3)cc1CN1CCOCC1	?	18µM*	-2%	?	?	?
CCO[C@H]1[C@H](NC(=O)c2cccnc2)c2ccccc2C12CCN(C(=O)c1cc(C)n(C)n1)CC2	.	-10%	.	.	-8%[9.04 µM]	.
COc1ccc(S(=O)(=O)N2CCOCC2)cc1NC(=O)Cc1ccccc1Cl	-6%	-13%	16%	26%	10%	-2%
C#Cc1cccc(Nc2nc(NCc3ccccc3)nc3ccsc23)c1	?	10µM*	-38%	?	9.2µM*	?
Cc1nc(NCCNC(=O)c2ccco2)c2c(C)c(C)sc2n1	0%	21µM*	4%	-1%	?	1%
Cc1ccc(NC(=O)Cc2ccc(Cl)c(Cl)c2)cc1S(=O)(=O)N(C)C	-22%	23µM*	-45%	?	?	1%
CC(CNCCCn1cnc2c(OCc3ccccc3)ncnc21)c1ccccc1 (stereo unspecified)	-29%	?	-94%	?	?	-19%
Cc1ccc(OCCn2cc(C(=O)c3cccs3)c3ccccc32)cc1	.	13µM*	-13%	?	18µM*	.
CSc1cc(C)c(OCC(=O)Nc2ccc(NC(C)=O)cc2)c(C)c1	-17%	?	0.2µM*	-10%	?	-3%
C#CCOCCOCCOCCNc1nc(N2CCN(C(=O)CCCCCCCCCCNC(=O)[C@H](CO)n3cc(CCCSC)nn3)CC2)nc(N2CCN(C(=O)CCCCCCCCCCNC(=O)[C@H](CO)n3cc(CCCSC)nn3)CC2)n1	-10%	6.5µM*	-3%	?	8.2µM*	0%
O=C(c1cc(-c2ccc(Br)cc2)n[nH]1)N1CCN(S(=O)(=O)c2ccc(Br)s2)CC1	.	23µM*	-37%	-6%	21µM*	.
N#Cc1c(NC(=O)CSc2ncccn2)oc(-c2ccccc2)c1-c1ccccc1	-2%	-13%	0%	-13%	-7%	-1%
CC1(C)Cc2ccccc2-c2nc(NCCCO)[nH]c(=O)c21	3%	-4%	-11%	-3%	0%	-19%
CNC(=O)/C(C#N)=c1\s/c(=C/C(=O)OC)c(=O)n1-c1ccccc1	13%	-30%	-21%	-5%	?	2%
COc1ccc(NS(=O)(=O)c2cccc(C(=O)Nc3ccccc3C(=O)O)c2)cc1	9%	-3%	2%	-5%	-8%	7%
CCCCCNC(=O)C(c1cc2ccccc2o1)n1c(=O)c(-c2ccco2)nc2ccccc21 (stereo unspecified)	-14%	16µM*	.	.	?	2%
Cc1nn(Cc2cccc(C(N)=O)c2)c(C)c1Br	-9%	-7%	-15%	12%	7%	-4%
O=c1c2ccccc2nc(-c2ccccc2)n1CCN1CCOCC1	-1%	-1%	-2%	4%	-18%	7%

Source: PubChem BioAssay
